Laboratory results from PubChem BioAssay (Tox21).
Results filed as inconclusive are left out. Calls of active or inactive are those of the source. The call rests on the fitted dose curve.

How the values were obtained:
[1] = target: Acetylcholinesterase (Homo sapiens) (UniProt P22303); experiment: Acetylcholinesterase (AChE) small molecule antagonists: colormetric cell-based qHTS assay (AID 1347395); further: nearly all actives have a fitted effect of over 30% in size
Method in brief: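 In this cell-based qHTS, attached SH-SY5Y cells were treated with test chemicals for 30 min, after which acetylthiocholine hydrolysis was followed by DTNB colour development over 90 min at 37 C.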

[2] = target: Acetylcholinesterase (Homo sapiens) (UniProt P22303); experiment: Acetylcholinesterase (AChE) small molecule antagonists: enzyme-based qHTS assay (AID 1347397); details: Potency: AChE enzyme activity inhibition; outcome: AChE enzyme activity inhibition; further: nearly all actives have a fitted effect of over 55% in size
Method in brief: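 Colorimetric DTNB readout of acetylthiocholine hydrolysis, 10 min at room temperature, after 30 min room-temperature exposure of 50 mU/mL recombinant human enzyme to compound; DMSO vehicle control.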

[3] = target: Acetylcholinesterase (Homo sapiens) (UniProt P22303); experiment: Acetylcholinesterase (AChE) small molecule antagonists: fluorescence cell-based qHTS assay (AID 1347398); details: Potency: AChE activity; outcome: AChE activity; further: nearly all actives have a fitted effect of over 50% in size
Method in brief: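 Cellular AChE activity read as thiocholine from acetylthiocholine hydrolysis, detected by Thiolite Green fluorescence at 490/520 nm after 40 min at room temperature. Compounds were pre-incubated 30 min at 37 C on adherent SH-SY5Y cells.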

[4] = target: Acetylcholinesterase (Homo sapiens) (UniProt P22303); experiment: Acetylcholinesterase (AChE) small molecule antagonists: enzyme-based qHTS assay with human liver microsomes (AID 1347399); details: Potency: qHTS inhibition; outcome: qHTS inhibition; further: nearly all actives have a fitted effect of over 60% in size
Method in brief: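 Recombinant human AChE (50 mU/mL in the enzyme mix) and human liver microsomes (0.25 mg/mL final) were preincubated with compound and NADPH (0.25 mg/mL final) for 30 min at 37 C. Acetylthiocholine/DTNB was then added; thiocholine was read colorimetrically after 10 min at room temperature.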
On the % scale 0 is the no-effect control and ±100 the full control effect.

Chain of Acetylcholinesterase (Homo sapiens) (P22303 whole entry, looked up): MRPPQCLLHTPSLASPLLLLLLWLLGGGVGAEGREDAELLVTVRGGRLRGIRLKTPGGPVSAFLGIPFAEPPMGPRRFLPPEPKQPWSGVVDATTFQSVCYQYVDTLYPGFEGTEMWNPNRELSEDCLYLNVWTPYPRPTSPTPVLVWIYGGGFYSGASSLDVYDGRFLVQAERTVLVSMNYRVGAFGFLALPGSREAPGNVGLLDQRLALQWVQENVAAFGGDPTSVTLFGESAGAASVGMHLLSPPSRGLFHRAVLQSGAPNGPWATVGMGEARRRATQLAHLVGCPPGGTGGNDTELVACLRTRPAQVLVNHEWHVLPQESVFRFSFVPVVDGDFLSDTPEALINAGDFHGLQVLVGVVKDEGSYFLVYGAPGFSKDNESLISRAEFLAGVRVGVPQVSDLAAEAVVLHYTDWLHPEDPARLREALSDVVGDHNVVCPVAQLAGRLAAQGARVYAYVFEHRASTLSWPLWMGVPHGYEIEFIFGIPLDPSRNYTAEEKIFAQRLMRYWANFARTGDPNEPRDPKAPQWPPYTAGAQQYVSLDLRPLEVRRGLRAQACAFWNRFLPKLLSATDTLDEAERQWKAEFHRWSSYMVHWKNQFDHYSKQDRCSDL

O=[N+]([O-])c1ccccc1CCO
inactive: Potency [1] | Potency [2] | Potency [3] | Potency [4]

CC(=O)O[C@@]12CO[C@@H]1C[C@H](O)[C@@]1(C)C(=O)[C@H](O)C3=C(C)[C@@H](OC(=O)[C@H](O)[C@@H](NC(=O)OC(C)(C)C)c4ccccc4)C[C@@](O)([C@@H](OC(=O)c4ccccc4)[C@H]21)C3(C)C
inactive: Potency [1] | Potency [2] | Potency [3] | Potency [4]

Nc1cccc2c1CN(C1CCC(=O)NC1=O)C2=O (stereo not given)
inactive: Potency [1] | Potency [2] | Potency [3] | Potency [4]

CCCCCCCCCCCCCCCCBr
inactive: activity, negative = inhibition [1] 0.0868% [at 23.6 µM] | activity change, negative = inhibition [2] 2.89% [at 23.6 µM] | activity change, negative = inhibition [3] -0.68% [at 23.8 µM] | activity change, negative = inhibition [4] 0.57% [at 23.6 µM]

Cc1ccc(N=Nc2c(O)c(C(=O)O)cc3ccccc23)c(S(=O)(=O)O)c1
inactive: Potency [1] | Potency [2] | Potency [3] | Potency [4]

Cc1cc(C)n(CO)n1
inactive: Potency [1] | Potency [2] | Potency [3] | Potency [4]

CCOC(=O)C1=NN(c2ccccc2)C(=O)C1
inactive: Potency [1] | Potency [2] | Potency [3] | Potency [4]

COC(=O)c1ccc(O)cc1
inactive: Potency [1] | Potency [2] | Potency [3] | Potency [4]

CCCCCCCCCC(=O)O
inactive: Potency [1] | Potency [2] | Potency [3] | Potency [4]

CCN(CC)c1ccc(N=Nc2ccccc2)cc1
inactive: Potency [1] | Potency [2] | Potency [3] | Potency [4]

C[Si](C)(C)Cl
inactive: Potency [1] | Potency [2] | Potency [3] | Potency [4]

C#C[C@]1(O)CC[C@H]2[C@@H]3CCC4=CC(=O)CC[C@@H]4[C@H]3CC[C@@]21CC
inactive: Potency [1] | Potency [2] | Potency [3] | Potency [4]

O=C(O)CCS
inactive: Potency [1] | Potency [2] | Potency [3] | Potency [4]

CCN1CCc2nc(N)oc2CC1
inactive: Potency [1] | Potency [2] | Potency [3] | Potency [4]

NCc1ccccc1Sc1ccccc1CO
inactive: Potency [1] | Potency [2] | Potency [3] | Potency [4]

Cc1cn([C@@H]2O[C@H](CO)[C@@H](O)[C@@H]2F)c(=O)[nH]c1=O
inactive: Potency [1] | Potency [2] | Potency [3] | Potency [4]

OCCN1CCNCC1
inactive: Potency [1] | Potency [2] | Potency [3] | Potency [4]

C1CCCC1
inactive: Potency [1] | Potency [2] | Potency [3] | Potency [4]

Cc1onc(-c2ccccc2)c1C(=O)Cl
inactive: Potency [1] | Potency [2] | Potency [3] | Potency [4]

C=CC(C)(CCC=C(C)C)OC(C)=O (stereo not given)
inactive: Potency [1] | Potency [2] | Potency [3] | Potency [4]

O=C(O)c1ccccc1C(=O)OCc1ccccc1
inactive: Potency [1] | Potency [2] | Potency [3] | Potency [4]

O=C(NCN1CCOCC1)c1cnccn1
inactive: Potency [1] | Potency [2] | Potency [3] | Potency [4]

Cn1c(N)nc2nc[nH]c2c1=O
inactive: Potency [1] | Potency [2] | Potency [3] | Potency [4]

CCOC(=O)c1cc(=O)c2c(OCC(COc3cccc4oc(C(=O)OCC)cc(=O)c34)OC(=O)[C@@H](N)CCCCN)cccc2o1
inactive: Potency [1] | Potency [2] | Potency [3] | Potency [4]

COc1cc(C(=O)OC(COCCC(C)C)CN2CCOCC2)cc(OC)c1OC (stereo not given)
inactive: Potency [1] | Potency [2] | Potency [3] | Potency [4]

CC(C)OC=O
inactive: Potency [1] | Potency [2] | Potency [3] | Potency [4]

COP(=O)(OC)OC(c1ccc(Cl)cc1)P(=O)(OC)OC (stereo not given)
inactive: Potency [1] | Potency [2] | Potency [3] | Potency [4]

CCCCCCCC(=O)OCC(COC(=O)CCCCCCC)OC(=O)CCCCCCC
inactive: Potency [1] | Potency [2] | Potency [3] | Potency [4]

c1ccc(CCCc2ccncc2)cc1
inactive: Potency [1] | Potency [2] | Potency [3] | Potency [4]

C=C(C)C(=O)OCCO
inactive: Potency [1] | Potency [2] | Potency [3] | Potency [4]
